From PubChem BioAssay AID504832 (National Center for Advancing Translational Sciences (NCATS), 2011)
About 18,000 (5.8%) of roughly 310,000 compounds were called active. Another 22% or so got no clear call; they are omitted. The sample holds actives, similar compounds and a random draw of the others, so the mix is not that of the screen. Unmarked numbers belong to inactive results. The call rests on the fitted dose curve; in most records, active means well fitted inhibition curve with a large enough effect; inconclusive means small, poorly fitted or top-dose-only effect, or another doubt; inactive means no such curve, though single readings can be large or run the other way.

Assay: Primary qHTS for delayed death inhibitors of the malarial parasite plastid, 48 hour incubation
Conditions: P. falciparum luciferase growth in erythrocytes; series mostly up to 28.7 µM; activity change, negative = inhibition: at the top concentration
In short: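 Compounds are pin-transferred into medium, infected erythrocytes (2% hematocrit, 0.1% parasitemia final) are added, and plates sit one parasite generation at 37 C in 5% CO2. Detection reagent is then added and luminescence measured.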
On the % scale 0 is the no-effect control and ±100 the full control effect; potency means the concentration at half of the fitted maximal effect.

| Structure (SMILES) | activity change, negative = inhibition | Potency |
| --- | --- | --- |
| O=C(NCCN1CCN(C(=O)c2cccc([N+](=O)[O-])c2)CC1)C(=O)NCc1ccc(Cl)cc1 | 2.56% |  |
| Cc1cc(C(=O)Nc2nnc(C3CC3)s2)c(C)s1 | 234% |  |
| COc1ccc(-c2csc(Nc3ccc(O)cc3)n2)cc1 | -28.2% |  |
| C/C(=N\NC(=O)Cc1ccccc1[N+](=O)[O-])c1cccnc1 | 22.6% |  |
| O=C1C=C(c2cccc(Br)c2)C[C@@H](c2ccc(F)cc2)C1 |  | 2.94 µM (active) |
| COc1ccc(NC(=O)c2cnc(NS(=O)(=O)c3ccccc3)nc2)cc1 | 25.7% |  |
| O=C(COC(=O)Cn1[nH]c(=O)c2ccccc2c1=O)Nc1c(Cl)cccc1C(F)(F)F | 36.6% |  |
| Cc1ccc(S(=O)(=O)Cn2nnnc2CN2CCN(Cc3ccc4c(c3)OCO4)CC2)cc1 | -13.9% |  |
| Cc1cc2nc3c(=O)n(Cc4ccccc4)c(=O)[nH]c3nc2cc1N | -1.25% |  |
| COc1ccc(N(CC(=O)NCC2CCCO2)C(=O)CCC(=O)Nc2nccs2)c(OC)c1 (centres undefined) | -20.9% |  |
| CC(NCc1cccs1)C(=O)Nc1cc(Cl)cc(Cl)c1 (centres undefined) | -12.9% |  |
| CSCC[C@H](NC(=O)N1CCn2c1nc1ccccc12)C(=O)NCc1ccc2c(c1)OCO2 | -12.8% |  |
| COCCOC(=O)C1=C(C)NC(=O)NC1c1ccc(Cl)cc1 (centres undefined) | 3.9% |  |
| COc1cc(NC(=O)C2CC(c3ccccc3O)=NO2)c(OC)cc1Cl (centres undefined) | -5.06% |  |
| CC(=O)c1c(C)[nH]c(C(=O)COC(=O)CCOc2ccc(C)cc2)c1C | -21.9% |  |
| Cc1cc(Cl)c2oc(C(=O)N3CCC(O)(c4ccccc4)CC3)c(C)c2c1 | -1.89% |  |
| COc1ccc(-c2csc(NC(=O)COC(=O)Cc3ccc(Cl)cc3Cl)n2)cc1 | 184% |  |
| CCOC(=O)c1sc(NC(=O)CSc2nc3c(c(=O)n2-c2ccccc2)SCC3)c(C(=O)OCC)c1C |  | 1.65 µM (active) |
| CN(CC(=O)NNC(=O)CNC(=O)c1ccccc1Cl)S(=O)(=O)c1ccc(Cl)cc1 | 10.7% |  |
| Cc1c(NC(=O)c2c([N+](=O)[O-])cnn2C)c(=O)n(-c2ccccc2)n1C | 34.2% |  |
| CCC(C(=O)N1CCN(S(=O)(=O)c2sc(C(=O)O)c(C)c2C(=O)O)CC1)c1ccccc1 (centres undefined) | -4.44% |  |
| CN(CC(=O)Nc1cccc(F)c1)C(=O)CC1CCCC1 | -5.39% |  |

| Structure (SMILES) | activity change, negative = inhibition | Potency |
| --- | --- | --- |
| COc1ccc(N(CCC(=O)NCCc2ccccc2)S(=O)(=O)c2ccc(C)cc2C)cc1 | -3.86% |  |
| COc1cccc(-n2c(=S)sc3c(=O)n(-c4ccccc4C)c(SCC(=O)O)nc32)c1 | 8.96% |  |
| CCC(C)(C)n1nnnc1C(c1ccccc1OC)N1CCSCC1 (centres undefined) |  | 11.7 µM (active) |
| CN(C)CCCN(C(=O)c1ccc(S(=O)(=O)N2CCCc3ccccc32)cc1)c1nc2ccc(F)cc2s1 |  | 13.1 µM (active) |
| COc1ccc(CCNC(=O)c2c(C)nn(-c3ccccc3)c2Cl)cc1 | 17.6% |  |
| O=C(NCc1cccc(C(F)(F)F)c1)c1cccc(S(=O)(=O)N2CCN(Cc3ccccc3)CC2)c1 | 21.4% |  |
| S=C(NCCCc1ccccc1)Nc1ccc(Br)cc1 | -6.46% |  |
| COc1ccc(C2Nc3ccccc3C(=O)N2c2ccc(F)cc2)cc1Cn1nnc2ccccc21 (centres undefined) |  | 6.57 µM (active) |
| COc1ccc(/C=C2/C(=O)N(c3ccccc3)N=C2C)c(OC)c1 | 0% |  |
| COc1ccc(C)cc1NC(=O)c1cc(-c2ccccc2)nc2c1cnn2C(C)C |  | 4.65 µM (active) |
| O=C(Nc1ccc(S(=O)(=O)Nc2ncccn2)cc1)C12CC3CC(CC(C3)C1)C2 | 5.34% |  |
| Cc1cccc(-n2c(SCC(=O)Nc3cccc(S(=O)(=O)NC4=NCCCCC4)c3)nc3ccccc3c2=O)c1C |  | 13.1 µM (active) |
| Cc1ccc(CNC(=O)CSc2nnc3c(n2)[nH]c2ccc(F)cc23)cc1 | 1.4% |  |
| Cc1occc1-c1nnc(SCC(=O)NC2(C#N)CCCC2)n1C | 1.05% |  |
| Cc1csc(NC(=O)CSc2nnc(-c3cccnc3)o2)n1 | 6.46% |  |
| COc1c(C)cc(C(=O)C2CCCN(S(=O)(=O)c3c(C)noc3C)C2)cc1C (centres undefined) |  | 9.28 µM (active) |
| CCS(=O)(=O)Nc1cccc(-c2cc(-c3ccccc3)c3cc(C)ccc3n2)c1 | -16.1% |  |
| Cc1ccc(C(=O)OCC(=O)NCc2cc(C)c(O)c(C)c2)cc1S(=O)(=O)N1CCCCC1 |  | 8.28 µM (active) |
| Cc1ccc(-c2cc(C(F)(F)F)n3ncc(C(=O)N4CCCCC4c4cccnc4)c3n2)cc1 (centres undefined) |  | 1.65 µM (active) |
| CCOC(=O)C1=C(C)NC(=O)N(C(C)=O)C1c1ccc(Cl)cc1 (centres undefined) |  | 5.22 µM (active) |
| O=C(c1ccc(OC2CCN(Cc3ccccn3)CC2)cc1)N1CCCCCC1 | -17.7% |  |
| CCCC[C@H]1COCCS(=O)(=O)N1Cc1cccc(Cl)c1 | 0% |  |

| Structure (SMILES) | activity change, negative = inhibition | Potency |
| --- | --- | --- |
| COc1cc(N=Cc2c(O)c3ccccc3oc2=O)c(OC)cc1Cl | 1.98% |  |
| Cc1cccc(NC(=O)c2cccc(C(F)(F)F)c2)c1 | 18.1% |  |
| CC(C)N(Cc1nnc(-c2ccc(Cl)cc2)o1)C(=O)C1=COCCO1 | -5.65% |  |
| COc1ccc(Cc2cc(-c3ccc(F)cc3)n[nH]c2=O)cc1 | 5% |  |
| O=C1Nc2ccc(Br)cc2/C1=N/N=C/C1=C(N2CCOCC2)C(=C\c2ccccc2)/CC1 | -20.2% |  |
| Cc1ccc(NC(=O)CSc2sc3c(O)cc(=O)[nH]c3c2C#N)cc1C | 15.9% |  |
| CC(=O)Nc1ccc(NC(=O)C2CCCN2S(=O)(=O)c2cccc(C(F)(F)F)c2)cc1 (centres undefined) | 56.5% |  |
| CC(=O)Nc1ccc(S(=O)(=O)N2CCN(S(=O)(=O)c3cccs3)CC2)cc1 | -11.5% |  |
| CCC(C)Sc1nc2c(cnn2-c2ccc(F)cc2)c(=O)[nH]1 (centres undefined) | 18.2% |  |
| Cc1c(NC(=O)CSCc2ccccc2)cccc1C(=O)O | 60.5% |  |
| CCCCNC(=O)C1(O)c2ccccc2NC(=O)N1c1ccc(Cl)cc1 (centres undefined) | 0.406% |  |
| Cc1ccc(NC(=O)CN2CCC3(O)CCCCC3C2c2ccc3c(c2)OCO3)c(C)c1 (centres undefined) |  | 10.4 µM (active) |
| N#C/C(=C\c1ccc(-c2cccc([N+](=O)[O-])c2)o1)C(=O)NCCN1CCOCC1 |  | 10.4 µM (active) |
| CC(=O)Nc1ccc(S(=O)(=O)N2CCC(C(=O)NC3CC3)CC2)cc1 | 5.93% |  |
| CC1(C)Cc2c(cnn2-c2cccc(F)c2)C(NC(=O)c2cc[n+]([O-])cc2)C1 (centres undefined) | 5.83% |  |
| COc1cc(OC)cc(C(=O)NNC(=O)CCOc2ccccc2OC)c1 | 10.8% |  |
| COc1ccc(Nc2ncnc3sc(C)cc23)cc1 | 28.5% |  |
| Cc1cc(C)cc(C(=O)NCCN2CCOCC2)c1 | 4.04% |  |
| CCOCC(=O)Nc1sc2c(c1C(=O)OCC)CCCC2 | -25.5% |  |
| COc1cc(C(=O)Nc2oc(-c3ccccc3)c(-c3ccccc3)c2C#N)cc(OC)c1OC | 15.7% |  |
